# Assay outcomes from PubChem.
# Compounds with a hit are over-represented: about 3.2% of the library has one in this group of screens.
# Tau filament bind: binders of human tau filaments. P10636. recombinant tau filaments, thioflavin S fluorescence, 15 h; filaments grown with octadecylsulfate alongside compound. Potency, µM (titrated, usually from 57.1 µM), inactives show top-dose activity change, negative = inhibition. 71,000 tested, 2% active;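 also: potency is read from the fitted curve at half-maximal effect; % is scaled to controls: 0 for no effect and ±100 for the full control effect; actives lower thioflavin S fluorescence by blocking filaments or displacing dye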
#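 His-tagged recombinant human tau (exons 2, 3, 10; 1 uM final) fibrillized with 30 uM sodium octadecylsulfate, 15 h at 37 C, in pH 7.4 HEPES buffer with 10 uM thioflavine S and 5 mM DTT. Reduced ThS fluorescence (450/510 nm) marks activity.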
# GFP derepression: epigenetic modulators derepressing GFP locus in mouse cells; mouse C127i GFP locus derepression, cytometry, 30 h; Potency, µM (series often up to 46.1 µM), without a hit: top-dose GFP derepression (activation); 68,000 tested, 0.09% active; AID 597; also: % of control where 0% means no effect
#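 Derepression screen: silenced CMV-GFP reporter in murine C127i cells, 30 h compound incubation at 37 C, washed cells imaged by laser-scanning cytometer to enumerate GFP-expressing objects of 20 to 120 um.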
# Pol III holo inh: blocks replication by bacterial DNA polymerase III holoenzyme; reconstituted DNA polymerase III holoenzyme replication, biochemical; Potency, µM (series often up to 57.1 µM), inactives show at the highest dose activity change, negative = inhibition; 71,000 tested, 0.25% active; also: potency is read from the fitted curve at half-maximal effect; % is scaled to controls: 0 for no effect and ±100 for the full control effect
#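 Reconstituted *E. coli* holoenzyme (0.35 nM Pol III, 1 nM beta, 154 nM SSB, 2 nM primase) was preincubated with compound for 15 min at RT. Synthesis on 1.4 nM ssM13Gori ran 35 min, then was stopped with PicoGreen/EDTA and read as dsDNA fluorescence.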
# HBB splicing: hemoglobin beta splicing modulation; HBB splicing reporter cell assay, activation; EGFP reporter with mutant IVS2-654 intron; response scale: normalised to 500 nM splice-correcting PNA; Potency, µM (titrated, usually from 46.1 µM), inactives show top-dose activation, hits mostly activators; 65,000 tested, 0.06% active; AID 925; also: potency is read from the fitted curve at half-maximal effect; 0% is about no effect
#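 Compounds were applied for 2 days to HeLa EGFP-654 cells, 500/well in Optimem with 2% FCS. The reporter's EGFP is disrupted by mis-splicing of beta-globin intron IVS2-654. Readout: summed well GFP fluorescence from 488 nm laser scanning; reference was 500 nM antisense […] 654 PNA.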
# ALOX15 inhib: blocks human 15-lipoxygenase activity; P16050; purified 15hLO-1, xylenol orange hydroperoxide absorbance; Potency, µM (top dose mostly 57.1 µM), for the others: at the top dose activity change, negative = inhibition, most hits filed as inhibitors; 74,000 tested, 1.4% active; AID 887; also: potency is read from the fitted curve at half-maximal effect; % is scaled to controls: 0 for no effect and ±100 for the full control effect; nearly all actives have a fitted effect of over 55% in size
# Target sequence (P16050 whole entry, looked up): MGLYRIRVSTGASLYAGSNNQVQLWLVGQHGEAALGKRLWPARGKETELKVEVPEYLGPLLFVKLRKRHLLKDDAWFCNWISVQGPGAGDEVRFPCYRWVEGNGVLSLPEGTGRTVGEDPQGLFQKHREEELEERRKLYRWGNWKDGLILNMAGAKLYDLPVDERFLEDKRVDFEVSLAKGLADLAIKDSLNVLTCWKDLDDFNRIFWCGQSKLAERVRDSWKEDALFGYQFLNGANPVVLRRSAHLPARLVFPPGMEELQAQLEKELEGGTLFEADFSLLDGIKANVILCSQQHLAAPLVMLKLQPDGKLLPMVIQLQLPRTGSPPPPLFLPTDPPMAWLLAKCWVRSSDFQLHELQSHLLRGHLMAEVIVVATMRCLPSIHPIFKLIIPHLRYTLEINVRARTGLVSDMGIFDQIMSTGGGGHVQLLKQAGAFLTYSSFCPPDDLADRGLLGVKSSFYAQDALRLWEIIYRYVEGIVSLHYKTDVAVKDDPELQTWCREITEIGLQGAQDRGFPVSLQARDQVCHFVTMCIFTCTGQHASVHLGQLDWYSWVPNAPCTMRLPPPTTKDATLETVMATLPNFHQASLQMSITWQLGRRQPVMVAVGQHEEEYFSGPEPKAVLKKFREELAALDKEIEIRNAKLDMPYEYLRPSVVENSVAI
#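 Quantitative HTS in 25 mM Hepes pH 7.5 containing 0.01% Triton X-100: human 15hLO-1 at 40 nM, arachidonic acid at 50 uM, 6 min turnover. Product quantified via ferrous oxidation/xylenol orange, 573:405 nm absorbance ratio.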
# UbGFP stabilizer: proteasome inhibitors stabilizing ubiquitin-GFP reporter. 67,000 tested, under 10 active. Potency, µM (doses to about 45.9 µM), without a hit: at the highest dose activation (GFP accumulation), hits mostly activators. AID 526. Ubiquitin-GFP reporter cells, proteasome inhibition, GFP fluorescence; response scale: untreated = 0%, 10 µM MG-132 = 100%; active = well fitted activation curve with a large enough effect, not every such curve was filed as active; inconclusive = small, poorly fitted or top-dose-only effect, or another doubt; inactive = no such curve, though single readings can be large or run the other way; also: potency is read from the fitted curve at half-maximal effect
#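 U2OS cells stably expressing ubiquitin(G76V)-GFP, seeded overnight in 0.5% FBS medium, were exposed to compounds (qHTS, 46 uM to 2.9 nM) for 4 hr at 37 °C. GFP-positive cells were counted by laser cytometry (488 ex/515 em), normalized between basal and 10 uM MG-132.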
# The depositor's hits bear a star; i = inactive; ? = inconclusive; nt = not tested or not shown; [ ] = another dose, or the depositor's remark. Unless noted, calls follow the shape of the dose curve; as a rule, active = well fitted curve in the direction sought with a large enough effect; inconclusive = small, poorly fitted or top-dose-only effect, or another doubt; inactive = no such curve, though single readings can be large; an effect the other way counts as inactive or inconclusive.
SMILES,Tau filament bind,GFP derepression,Pol III holo inh,HBB splicing,ALOX15 inhib,UbGFP stabilizer
COC(=O)CSc1nc2c(c(-c3ccc(C)o3)c1C#N)CCCC2,12%,-4%,-8%,2%[0.369 µM],-21%,nt
O=S(=O)(c1cccc(C(F)(F)F)c1)N1c2ccccc2-n2cccc2[C@H]1c1cccnc1,8%[11.4 µM],1%[9.22 µM],-9%[11.4 µM],5%[9.22 µM],-1%[11.4 µM],-4%[9.17 µM]
Cc1ccc(-c2cc(C(=O)NCc3ccco3)c3ccccc3n2)o1,-6%,1%,-13%,-1%,?,-9%
O=C(NCc1ccco1)c1nc2nc(-c3cccs3)cc(C(F)(F)F)n2n1,25µM*,0%,-13%,0%[57.5 µM],-14%,-1%
C#CCCCO/N=C1/C[C@@H](O)[C@@H](O)[C@@H]2[C@@H]3C(=O)N(C4CCCCC4)C(=O)[C@H]3CC[C@H]12,nt,nt,nt,1%[9.22 µM],2%[11.4 µM],nt
Oc1ccccc1CNc1nc2ccccc2n1CCN1CCCCC1,14%,-4%,4%,-1%,13µM*,22%
CCN(CC)CCCC(C)NC(=O)c1ccc(Cc2nc3ccccc3[nH]2)cc1 (stereo unspecified),nt,nt,nt,nt,2%,nt
COc1ccc2c3c([nH]c2c1)[C@H]1C[C@@H]2[C@@H](C[C@@H](O)[C@H](OC)[C@H]2C(=O)O)CN1CC3,29%[11.4 µM],-3%[9.22 µM],-9%[11.4 µM],6%[9.22 µM],8%[11.4 µM],-6%[9.17 µM]
CN1CCN(c2nc3c(c(=O)n(C)c(=O)n3C)n2CCSc2nc3ccccc3s2)CC1,-18%,nt,-8%,0%,1.6µM*,-9%
CCOC(=O)CSc1nc2ccc(N3CCOCC3)cc2c(=O)n1Cc1ccc2c(c1)OCO2,-27%,0%,-14%,7%[0.369 µM],20µM*,-9%
CN1CCc2c(sc3c2c(=O)n(-c2ccccc2)c2nnc(SCc4ccc(F)cc4)n32)C1,4µM*,4%,-1%,-1%[0.369 µM],?,-4%
Oc1ccc(Cc2cc(Cl)cc(Cl)c2O)cc1Cl,11%[11.4 µM],5%[9.22 µM],2%[11.4 µM],1%[9.22 µM],-24%[11.4 µM],-5%[9.17 µM]
COC(=O)C(C(=O)OC)C1O[C@@]23COCCC2(C)C3c2ccccc21 (stereo partly specified),nt,nt,nt,1%[9.22 µM],9%[11.4 µM],nt
Nc1ccc(S(=O)(=O)NCc2nccs2)cc1,-4%[11.4 µM],-3%[9.22 µM],5%[11.4 µM],5%[9.22 µM],-5%[11.4 µM],-2%[9.17 µM]
COc1ccc(CCn2c(=N)c(C(=O)N3CCN(C)CC3)cc3c(=O)n4ccccc4nc32)cc1,16µM*,-2%,-10%,0%[0.369 µM],-15%,nt
O=C(c1ccccc1)N1CCN(c2ccc(NCc3ccc4c(c3)OCO4)cc2)CC1,32µM*,-3%,-8%,-1%,25µM*,-6%
CC[C@@H]1CN2CCc3cc(OC)c(OC)cc3[C@@H]2C[C@@H]1C[C@H]1NCCc2cc(OC)c(OC)cc21,nt,nt,nt,nt,1%[25.6 µM],nt
CSC1=C(C#N)C2(CCCC2)C(C#N)=C(N)N1,7%,-1%,-13%,8%,?,0%
COc1ccc2noc3c2c1C(=O)c1ccccc1-3,i,2%,482%,-1%[9.22 µM],?,22%
O=c1c(-c2cccs2)nc2cnc(N3CCNCC3)nc2n1Cc1cccs1,i,3%[9.22 µM],7.9µM*,0%,-27%,-9%
N#CCCN1CCN(Cc2cc(-c3ccccc3)ccc2O)CC1,7%,-1%,-6%,-1%,-4%,-9%
CNC(=O)[C@@H]1O[C@@H](n2cnc3c(NCc4ccc(N)cc4)ncnc32)[C@@H](O)[C@H]1O,-5%,0%,5%,2%,6%,3%
CCC(c1nnnn1Cc1ccco1)N(CCc1ccccc1)Cc1cc2cc(C)ccc2[nH]c1=O (stereo unspecified),35%,0%,-4%,nt,16µM*,-3%
CC(C)=CCC/C(C)=C/CC/C(C)=C/CC/C(C)=C/CC/C(C)=C/CC/C(C)=C/CC/C(C)=C/CC/C(C)=C/CC/C(C)=C/CO,nt,nt,nt,nt,-1%,nt
O=C(Nc1ccc(Nc2ccccc2)cc1)N1CCOCC1,16µM*,0%,-6%,3%,0%,4%
SMILES,Tau filament bind,GFP derepression,Pol III holo inh,HBB splicing,ALOX15 inhib,UbGFP stabilizer
Nc1c2c(nc3ccccc13)CCC[C@H]2O,0%,-1%,-3%,2%,3%,1%
c1ccc2c(c1)CCN(c1nc3cc4c(cc3s1)OCO4)C2,1%,2%,3%,-2%[57.5 µM],10µM*,-1%
O=C1CCCC2=C1C(c1ccco1)Nc1ccc(C(=O)c3ccccc3)cc1N2 (stereo unspecified),6.3µM*,-3%,-16%,5%,2.5µM*,6%
FC(F)(F)c1cc(NC(=S)N2c3ccccc3-n3cccc3[C@H]2c2cccnc2)cc(C(F)(F)F)c1,3%[11.4 µM],-2%[9.22 µM],-4%[11.4 µM],0%[9.22 µM],-20%[11.4 µM],4%[9.17 µM]
C[C@@H]1C(=O)O[C@@H]2C[C@@]34[C@H]5C[C@@H](C(C)(C)C)[C@@]36[C@@H](OC(=O)[C@@H]6O)O[C@]4(C(=O)O5)[C@@]12O,?,-7%[9.22 µM],-5%,nt,nt,-3%
COc1ccc(NC2CS(=O)(=O)CC2NCc2ccco2)cc1 (stereo unspecified),-25%,-1%,-12%,-3%,16µM*,-2%
CO[C@@H]1COC(=O)CCC[C@@H](C)[C@H](OC)COC(=O)[C@H](Cc2ccccc2)NC(=O)C/C=C\[C@H]1C,nt,nt,nt,-1%[9.22 µM],-2%[11.4 µM],nt
NC(N)=N[C@H](CCC(=O)O)C(=O)O,16%,0%,1%,1%,7%,5%
O=S(=O)(Nc1ccc(N2CCOCC2)cc1)c1cccs1,16µM*,-2%,11%,0%,-1%,0%
O=C(Nc1ccc(Nc2ccccc2)cc1)c1ccco1,20µM*,3%,-2%,0%,-13%,-8%
COc1ccc(N2CCN(C(c3cccs3)C(C)NS(=O)(=O)c3ccccc3)CC2)cc1 (stereo unspecified),16µM*,-1%,-1%,-1%,-15%,-10%
CCCCCOC(=O)c1cc(=O)[nH]c2ccccc12,10µM*,0%,-8%,-3%[57.5 µM],-11%,2%
O=C(O)c1c(Cl)c(Cl)c(Cl)c(Cl)c1C(=O)Nc1ccc2cn[nH]c2c1,5%[11.4 µM],-2%[9.22 µM],-6%[11.4 µM],0%[9.22 µM],6%[11.4 µM],2%[9.17 µM]
COCc1cc(=O)n2c(-c3ccc(C)cc3)n[nH]c2n1,16µM*,nt,-3%,1%,2%,-4%
Oc1cc(CN2COc3ccccc32)c(O)cc1CNC1CCCCC1,-20%[11.4 µM],9%[9.22 µM],-9%[11.4 µM],5%[9.22 µM],?,2%[9.17 µM]
COc1ccc2[nH]cc(CCNc3nc(-c4cccnc4)nc4ccccc34)c2c1,25µM*,8%[9.22 µM],1%,0%,6%,-1%
